PubChem BioAssay (Tox21)
Values joined by “and” are separate entries in the source; they are usually repeats but may differ in a detail not shown here. Equal entries are not always repeated. Results filed as inconclusive are left out. A call without a number means that no potency is given here. Where a structure was tested more than once in an assay, its records may differ in their call. Active and inactive are the calls of the source. Unless noted, calls come from the whole dose curve; as a rule, active = well fitted curve in the direction sought with a large enough effect in the repeat runs; inconclusive = weak or mixed curves; inactive = no such curve, though single readings can be large; an effect the other way counts as inactive or inconclusive.

What was measured:
[1] = qHTS assay to identify small molecule agonists of the vitamin D receptor (VDR) signaling pathway - cell viability counter screen (AID 743224); note: nearly all actives have a fitted effect of over 50% in size; note: potency is the fitted concentration of half-maximal effect
Summary of the method: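 VDR-bla cells, 4 h after plating, exposed to compounds for 16 h at 37C; viability then read in the same wells as CellTiter-Glo luminescence after 30 min at room temperature, following the bla FRET read.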

[2] = qHTS assay to identify small molecule antagonists of the vitamin D receptor (VDR) signaling pathway - cell viability counter screen (AID 743225); note: nearly all actives have a fitted effect of over 50% in size; note: potency is the fitted concentration of half-maximal effect
Summary of the method: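 VDR-bla HEK 293T cells, 4 h pre-incubation at 37C, then compound plus 1-alpha,25-dihydroxyvitamin D3 (3 nM final) for 16 h. After the beta-lactamase FRET read, CellTiter-Glo was added to the same wells; luminescence after 30 min at room temperature.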

[3] = qHTS assay to identify small molecule agonists of the NFkB signaling pathway - cell viability counter screen (AID 1159515; calls by dose curve; note: nearly all actives have a fitted effect of over 55% in size; note: potency is the fitted concentration of half-maximal effect)
Summary of the method: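 NFkB-bla ME-180 cells, 2,000/well, plated overnight at 37 C; compound added for 5 hr at 37 C. Viability read in the same wells as the bla reporter, by CellTiter-Glo luminescence after 30 min at room temperature.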

[4] = qHTS assay to identify small molecule agonists of the endoplasmic reticulum stress response signaling pathway (AID 1159516; active = well fitted activation curve with a large enough effect in the signal ratio in the repeat runs, not every such curve was filed as active; the % refers to the signal ratio; note: potency is the fitted concentration of half-maximal effect)
Summary of the method: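 CellSensor ESRE-bla HeLa cells, 1,500 per well, plated overnight, then exposed to compounds for 5 hr at 37 C. Beta-lactamase reporter read with LiveBLAzer B/G FRET substrate after 2 hr at room temperature, 405 nm excitation, 460 and 530 nm emission.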

[5] = qHTS assay to identify small molecule agonists of the endoplasmic reticulum stress response signaling pathway - cell viability counter screen (AID 1159517; calls by dose curve; note: nearly all actives have a fitted effect of over 50% in size; note: potency is the fitted concentration of half-maximal effect)
Summary of the method: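 Cells, HeLa ESRE-bla; density, 1,500/well; dosing, 5 hr at 37 C, 5% CO2; readout, CellTiter-Glo luminescence after 30 min RT.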

[6] = qHTS assay to identify small molecule antagonists of the retinoid-related orphan receptor gamma (ROR-gamma) signaling pathway - cell viability counter screen (AID 1159520); note: nearly all actives have a fitted effect of over 50% in size; note: potency is the fitted concentration of half-maximal effect
Summary of the method: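 Cytotoxicity was read from cellular ATP (CellTiter-Glo luminescence) after 16 hr at 37 C with 1 uM doxycycline induction. The inducer was added 2 hr after compound transfer to Tet-on ROR gamma CHO cells.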

[7] = target: Nuclear receptor ROR-gamma (Homo sapiens) (UniProt P51449); assay: qHTS assay to identify small molecule antagonists of the retinoid-related orphan receptor gamma (ROR-gamma) signaling pathway (AID 1159521; note: nearly all actives have a fitted effect of over 50% in size; note: potency is the fitted concentration of half-maximal effect)
Summary of the method: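 Tet-on RORγ CHO cells carrying a ROR response element–luciferase reporter were pretreated with compounds for 2 h, then induced with 1 uM (final) doxycycline hyclate for 16 h at 37 C. Antagonism was read as decreased ONE-Glo luminescence.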

[8] = qHTS assay to identify small molecule agonists of the AP-1 signaling pathway (AID 1159526; calls by dose curve)
[9] = target: Retinoic acid receptor RXR-alpha (Homo sapiens) (UniProt P19793); assay: qHTS assay to identify small molecule agonists of the RXR signaling pathway (AID 1159527; calls by dose curve; note: nearly all actives have a fitted effect of over 35% in size; note: potency is the fitted concentration of half-maximal effect)
Summary of the method: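 GeneBLAzer RXR-alpha-UAS-bla HEK 293T cells in medium with 2% charcoal-stripped FBS, pre-incubated 5 hr at 37 C, then exposed to compounds 16 hr. Beta-lactamase reporter read by FRET substrate, 2 hr room temperature, 460/530 nm emission.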

[10] = qHTS assay to identify small molecule agonists of the AP-1 signaling pathway - cell viability counter screen (AID 1159525; calls by dose curve; note: nearly all actives have a fitted effect of over 55% in size)
Summary of the method: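 Luminescent ATP readout (Cell Titer Glo, 30 min RT), normalised to DMSO and tetra n-octyl ammonium bromide controls. Cells were ME-180 AP-1-bla in 0.5% dialyzed FBS Opti-MEM, with a 5 h, 37 °C compound exposure.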

Retinoic acid receptor RXR-alpha (Homo sapiens), sequence (P19793 whole entry, looked up): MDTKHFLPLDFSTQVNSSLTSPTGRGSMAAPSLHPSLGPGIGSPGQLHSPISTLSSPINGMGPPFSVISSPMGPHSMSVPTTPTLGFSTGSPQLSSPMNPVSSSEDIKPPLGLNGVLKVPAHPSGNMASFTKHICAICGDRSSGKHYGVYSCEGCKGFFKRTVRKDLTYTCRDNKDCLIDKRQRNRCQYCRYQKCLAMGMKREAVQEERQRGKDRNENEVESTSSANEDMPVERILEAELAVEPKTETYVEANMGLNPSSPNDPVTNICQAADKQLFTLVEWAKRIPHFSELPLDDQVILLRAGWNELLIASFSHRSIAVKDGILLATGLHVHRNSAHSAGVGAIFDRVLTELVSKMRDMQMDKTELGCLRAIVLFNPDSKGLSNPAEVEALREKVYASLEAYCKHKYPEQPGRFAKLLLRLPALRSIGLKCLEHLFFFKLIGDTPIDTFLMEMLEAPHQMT

| Structure (SMILES) | Potency [1] | Potency [2] | Potency [3] | Potency [4] | Potency [5] | Potency [6] | Potency [7] | Potency [8] | Potency [9] | Potency [10] |
| --- | --- | --- | --- | --- | --- | --- | --- | --- | --- | --- |
| O=C(O)CCCCCCCCCCCC(=O)O | inactive | inactive | inactive | inactive | inactive | inactive | 53.6 µM (active) and inactive | inactive | inactive | – |
| OC[C@@H](O)[C@@H](O[C@@H]1O[C@H](CO)[C@H](O)[C@H](O)[C@H]1O)[C@H](O)[C@@H](O)CO | inactive | inactive | inactive | inactive | inactive | inactive | inactive | inactive | inactive | – |
| C=CCOC(=O)C(=C)C | inactive | inactive | inactive | inactive | inactive | inactive | inactive | inactive | inactive | – |
| C[C@]12CC[C@@H]3c4ccc(O)cc4CC[C@H]3[C@@H]1CC[C@@H]2O | inactive | inactive | inactive | inactive | inactive | inactive | 27.3 µM (active) | inactive | – | inactive |
| CCOC(=O)C(C)Oc1ccc(Oc2cnc3cc(Cl)ccc3n2)cc1 (stereo not given) | inactive | inactive | inactive | inactive | inactive | inactive | inactive | inactive | – | inactive |
| OC[C@H]1O[C@@H]2O[C@H]3[C@H](O)[C@@H](O)[C@@H](O[C@H]4[C@H](O)[C@@H](O)[C@@H](O[C@H]5[C@H](O)[C@@H](O)[C@@H](O[C@H]6[C@H](O)[C@@H](O)[C@@H](O[C@H]7[C@H](O)[C@@H](O)[C@@H](O[C@H]1[C@H](O)[C@H]2O)O[C@@H]7CO)O[C@@H]6CO)O[C@@H]5CO)O[C@@H]4CO)O[C@@H]3CO | inactive | inactive | inactive | inactive | inactive | inactive | inactive | inactive | – | – |
| c1ccc2cc3ccccc3cc2c1 | inactive | inactive | inactive | 56.7 µM (active) | inactive | inactive | inactive | inactive | inactive | – |
| CCC(Cc1c(I)cc(I)c(N)c1I)C(=O)O (stereo not given) | inactive | inactive | inactive | inactive | inactive | inactive | inactive | – | inactive | inactive |
| CN(C)/N=N/c1nc[nH]c1C(N)=O | inactive | inactive | inactive | inactive | inactive | inactive | inactive | inactive | inactive | – |
| Nc1cc([N+](=O)[O-])ccc1C(=O)O | inactive | inactive | inactive | inactive | inactive | inactive | inactive | inactive | inactive | – |
| CC(=O)[C@H]1CC[C@H]2[C@@H]3CC=C4C[C@@H](O)CC[C@]4(C)[C@H]3CC[C@]12C | inactive | inactive | inactive | inactive | inactive | inactive | 13.7 µM (active) | inactive | – | inactive |
| CN1CCOCC1 | inactive | inactive | inactive | inactive | inactive | inactive | inactive | inactive | inactive | – |
| Cc1ccc(C(C)(C)C)c(O)c1 | inactive | inactive | inactive | inactive | inactive | inactive | inactive | – | inactive | – |
| IC(I)I | inactive | inactive | inactive | inactive | inactive | inactive | inactive | – | inactive | inactive |
| CC(C)[N+](C)(CCOC(=O)C1c2ccccc2Oc2ccccc21)C(C)C | inactive | inactive | inactive | inactive | inactive | inactive | inactive | inactive | – | inactive |
| CC(=O)O[C@]1(C(C)=O)CC[C@H]2[C@@H]3C=C(C)C4=CC(=O)CC[C@]4(C)[C@H]3CC[C@@]21C | inactive | inactive | inactive | inactive | inactive | inactive | 21.7 µM (active) | inactive | – | inactive |
| NC[C@H](O)c1ccc(O)c(O)c1 | inactive | inactive | inactive | inactive | inactive | inactive | inactive | inactive | inactive | – |
| Nc1ccc2c(O)cc(S(=O)(=O)O)cc2c1 | inactive | inactive | inactive | inactive | inactive | inactive | 9.7 µM (active) and 5.45 µM (active) | – | inactive | inactive |
| COC(=O)C(C)Oc1ccc(Oc2ncc(C(F)(F)F)cc2Cl)cc1 (stereo not given) | inactive | inactive | inactive | inactive | inactive | inactive | inactive | inactive | – | inactive |
| C[N+](C)(C)CCO | inactive | inactive | inactive | inactive | inactive | inactive | inactive | inactive | inactive | – |
| CN(C)CCCN1c2ccccc2Sc2ccc(Cl)cc21 | 21.9 µM (active) | 24.5 µM (active) and inactive | 54.9 µM (active) and inactive | inactive | inactive | inactive | 34.4 µM (active) | – | – | inactive |
| Nc1cc(Cl)c(N)c(Cl)c1 | inactive | inactive | inactive | inactive | inactive | inactive | inactive | inactive | inactive | – |
| C=C[C@@]1(C)CC(=O)[C@]2(O)[C@@]3(C)[C@@H](O)CCC(C)(C)[C@@H]3[C@H](O)[C@H](OC(C)=O)[C@@]2(C)O1 | inactive | – | 24.5 µM (active) and 21.3 µM (active) | inactive | 21.9 µM (active) and 21.3 µM (active) | inactive | 54.5 µM (active) | inactive | 12.3 µM (active) | – |
| CCCCCCCCCCCCO | inactive | inactive | inactive | inactive | inactive | inactive | inactive | inactive | – | inactive |
| O=C(CCCN1CCC(O)(c2ccc(Cl)cc2)CC1)c1ccc(F)cc1 | inactive | inactive | inactive | inactive | inactive | 54.5 µM (active) and inactive | inactive | inactive | – | – |
